Assay in all cases: PBM; 200 nM protein, PBS
Common to all, as to settings: dsDNA, one strand shown

The target in test [1] is HOXB9 (Homo sapiens, UniProt P17482 171-250, T197M).
The target of test [2] is HOXB9 (Homo sapiens, UniProt P17482 171-250).
Test [3] addresses VAX1 (Homo sapiens, UniProt Q5SQQ9 86-172).
Test [4] concerns the target HOXB9 (Homo sapiens, UniProt P17482 171-250, R186Q).
Test [5] concerns the target VAX1 (Homo sapiens, UniProt Q5SQQ9 86-172, T142I).
Test [6] concerns the target VAX1 (Homo sapiens, UniProt Q5SQQ9 86-172, K157R).
Test [7] deals with HOXD13 (Homo sapiens, UniProt P35453 263-343, T313R).
Test [8] concerns the target MSX2 (Homo sapiens, UniProt P35548 130-214, R199I).
In test [9] the target is MSX2 (Homo sapiens, UniProt P35548 130-214).
For test [10], the target named is MSX2 (Homo sapiens, UniProt P35548 130-214, F161Y).
Test [11] concerns the target HOXA2 (Homo sapiens, UniProt O43364 129-215, R185T).
Test [12] has as its target HOXA2 (Homo sapiens, UniProt O43364 129-215, R185K).
For test [13], the target named is HOXA2 (Homo sapiens, UniProt O43364 129-215, Y150S).
Test [14] has as its target HOXA2 (Homo sapiens, UniProt O43364 129-215).
The target in test [15] is HOXD13 (Homo sapiens, UniProt P35453 263-343).
Test [16] has as its target PROP1 (Homo sapiens, UniProt O75360 56-141).
The target of test [17] is PROP1 (Homo sapiens, UniProt O75360 56-141, R99H).
Test [18] deals with HOXD13 (Homo sapiens, UniProt P35453 263-343, T313A).
Test [19] has as its target PROP1 (Homo sapiens, UniProt O75360 56-141, F88S).

Sequence of HOXB9 (Homo sapiens, UniProt P17482 171-250) (P17482 171-250): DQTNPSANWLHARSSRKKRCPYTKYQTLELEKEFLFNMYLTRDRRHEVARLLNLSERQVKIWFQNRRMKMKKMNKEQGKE
Sequence of HOXB9 (Homo sapiens, UniProt P17482 171-250, T197M) (P17482 171-250 T197M): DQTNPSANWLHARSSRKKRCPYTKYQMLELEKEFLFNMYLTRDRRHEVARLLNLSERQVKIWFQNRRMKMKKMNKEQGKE
Sequence of HOXB9 (Homo sapiens, UniProt P17482 171-250, R186Q) (P17482 171-250 R186Q): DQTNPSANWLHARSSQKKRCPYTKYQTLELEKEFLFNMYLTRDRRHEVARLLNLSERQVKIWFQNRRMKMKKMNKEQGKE
Sequence of MSX2 (Homo sapiens, UniProt P35548 130-214, R199I) (P35548 130-214 R199I): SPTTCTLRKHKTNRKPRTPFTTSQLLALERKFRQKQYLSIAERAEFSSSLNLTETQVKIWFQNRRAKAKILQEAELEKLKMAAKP
Sequence of MSX2 (Homo sapiens, UniProt P35548 130-214, F161Y) (P35548 130-214 F161Y): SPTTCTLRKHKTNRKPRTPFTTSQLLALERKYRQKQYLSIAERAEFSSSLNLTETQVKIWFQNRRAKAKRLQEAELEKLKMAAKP
Sequence of MSX2 (Homo sapiens, UniProt P35548 130-214) (P35548 130-214): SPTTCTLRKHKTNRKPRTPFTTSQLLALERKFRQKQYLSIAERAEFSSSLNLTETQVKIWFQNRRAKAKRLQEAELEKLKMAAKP
Sequence of VAX1 (Homo sapiens, UniProt Q5SQQ9 86-172) (Q5SQQ9 86-172): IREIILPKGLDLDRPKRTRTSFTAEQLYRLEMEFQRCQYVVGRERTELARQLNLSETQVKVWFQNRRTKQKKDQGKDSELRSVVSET
Sequence of VAX1 (Homo sapiens, UniProt Q5SQQ9 86-172, K157R) (Q5SQQ9 86-172 K157R): as the sequence (Q5SQQ9 86-172) above, with K72R counted along it
Sequence of VAX1 (Homo sapiens, UniProt Q5SQQ9 86-172, T142I) (Q5SQQ9 86-172 T142I): as the sequence (Q5SQQ9 86-172) above, with T57I counted along it
Sequence of HOXD13 (Homo sapiens, UniProt P35453 263-343, T313R) (P35453 263-343 T313R): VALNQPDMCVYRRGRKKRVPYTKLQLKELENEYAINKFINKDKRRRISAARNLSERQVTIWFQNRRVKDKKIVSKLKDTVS
Sequence of PROP1 (Homo sapiens, UniProt O75360 56-141, F88S) (O75360 56-141 F88S): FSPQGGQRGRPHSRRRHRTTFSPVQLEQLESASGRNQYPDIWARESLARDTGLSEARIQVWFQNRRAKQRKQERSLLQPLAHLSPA
Sequence of HOXA2 (Homo sapiens, UniProt O43364 129-215, R185K) (O43364 129-215 R185K): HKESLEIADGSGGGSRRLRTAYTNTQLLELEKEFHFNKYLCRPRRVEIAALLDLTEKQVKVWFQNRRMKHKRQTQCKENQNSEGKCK
Sequence of HOXA2 (Homo sapiens, UniProt O43364 129-215, R185T) (O43364 129-215 R185T): as the sequence (O43364 129-215 R185K) above, with K57T counted along it
Sequence of HOXD13 (Homo sapiens, UniProt P35453 263-343, T313A) (P35453 263-343 T313A): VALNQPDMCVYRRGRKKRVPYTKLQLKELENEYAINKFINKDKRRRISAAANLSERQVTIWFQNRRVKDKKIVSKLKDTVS
Sequence of PROP1 (Homo sapiens, UniProt O75360 56-141, R99H) (O75360 56-141 R99H): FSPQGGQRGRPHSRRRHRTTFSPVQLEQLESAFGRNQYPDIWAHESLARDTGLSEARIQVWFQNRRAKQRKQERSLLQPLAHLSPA
Sequence of HOXA2 (Homo sapiens, UniProt O43364 129-215) (O43364 129-215): as the sequence (O43364 129-215 R185K) above, with K57R counted along it
Sequence of HOXA2 (Homo sapiens, UniProt O43364 129-215, Y150S) (O43364 129-215 Y150S): as the sequence (O43364 129-215 R185K) above, with Y22S, K57R counted along it
Sequence of PROP1 (Homo sapiens, UniProt O75360 56-141) (O75360 56-141): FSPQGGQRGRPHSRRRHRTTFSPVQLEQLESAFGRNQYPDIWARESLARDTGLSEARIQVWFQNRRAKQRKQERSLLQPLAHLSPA
Sequence of HOXD13 (Homo sapiens, UniProt P35453 263-343) (P35453 263-343): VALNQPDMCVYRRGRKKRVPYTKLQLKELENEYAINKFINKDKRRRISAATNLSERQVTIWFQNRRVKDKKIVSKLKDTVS

On to CGCCCAGA, for which the binding signal was 8.62 upbm affinity estimate (log intensity, higher = more binding, comparable within an allelic series) with HOXB9 [1]; 8.59 upbm affinity estimate (log intensity, higher = more binding, comparable within an allelic series) with HOXB9 [2]; 7.13 upbm affinity estimate (log intensity, higher = more binding, comparable within an allelic series) in the test with VAX1 [3]; 8.62 upbm affinity estimate (log intensity, higher = more binding, comparable within an allelic series) in the test with HOXB9 [4]; 7.22 upbm affinity estimate (log intensity, higher = more binding, comparable within an allelic series) with VAX1 [5]; 7.49 upbm affinity estimate (log intensity, higher = more binding, comparable within an allelic series) in the test with VAX1 [6].
Turning to TATAAATA, the binding signal with HOXB9 [1] was 9.81 upbm affinity estimate (log intensity, higher = more binding, comparable within an allelic series); with HOXB9 [2], 11.2 upbm affinity estimate (log intensity, higher = more binding, comparable within an allelic series); with HOXD13 [7] it was 10.8 upbm affinity estimate (log intensity, higher = more binding, comparable within an allelic series); with HOXB9 [4], 10.8 upbm affinity estimate (log intensity, higher = more binding, comparable within an allelic series).
On to CCGTGAGG, for which the binding signal is 8.4 upbm affinity estimate (log intensity, higher = more binding, comparable within an allelic series) with HOXB9 [1]; 8.23 upbm affinity estimate (log intensity, higher = more binding, comparable within an allelic series) in the test with HOXB9 [2]; 9.41 upbm affinity estimate (log intensity, higher = more binding, comparable within an allelic series) with MSX2 [8]; 9.11 upbm affinity estimate (log intensity, higher = more binding, comparable within an allelic series) in the test with MSX2 [9]; 8.2 upbm affinity estimate (log intensity, higher = more binding, comparable within an allelic series) with HOXB9 [4]; 9.23 upbm affinity estimate (log intensity, higher = more binding, comparable within an allelic series) with MSX2 [10].
CGAAGGAC: the binding signal is 8.68 upbm affinity estimate (log intensity, higher = more binding, comparable within an allelic series) with HOXB9 [1]; 8.57 upbm affinity estimate (log intensity, higher = more binding, comparable within an allelic series) in the test with HOXB9 [2]; 8.58 upbm affinity estimate (log intensity, higher = more binding, comparable within an allelic series) with HOXB9 [4].
As for CCTGCTCG, the binding signal was 8.58 upbm affinity estimate (log intensity, higher = more binding, comparable within an allelic series) with HOXB9 [1]; 8.34 upbm affinity estimate (log intensity, higher = more binding, comparable within an allelic series) with HOXB9 [2]; 9.56 upbm affinity estimate (log intensity, higher = more binding, comparable within an allelic series) in the test with MSX2 [8]; 9.58 upbm affinity estimate (log intensity, higher = more binding, comparable within an allelic series) in the test with MSX2 [9]; 8.42 upbm affinity estimate (log intensity, higher = more binding, comparable within an allelic series) in the test with HOXB9 [4]; 9.61 upbm affinity estimate (log intensity, higher = more binding, comparable within an allelic series) with MSX2 [10].
Turning to GCCGCAGA, the binding signal in the test with HOXB9 [1] is 8.65 upbm affinity estimate (log intensity, higher = more binding, comparable within an allelic series); with HOXB9 [2], 8.62 upbm affinity estimate (log intensity, higher = more binding, comparable within an allelic series); with HOXB9 [4], 8.62 upbm affinity estimate (log intensity, higher = more binding, comparable within an allelic series).
For CGCCGGAC, the binding signal is 8.48 upbm affinity estimate (log intensity, higher = more binding, comparable within an allelic series) with HOXB9 [1]; 7.23 upbm affinity estimate (log intensity, higher = more binding, comparable within an allelic series) with HOXA2 [11]; 8.46 upbm affinity estimate (log intensity, higher = more binding, comparable within an allelic series) with HOXB9 [2]; 10.4 upbm affinity estimate (log intensity, higher = more binding, comparable within an allelic series) with HOXA2 [12]; 8.52 upbm affinity estimate (log intensity, higher = more binding, comparable within an allelic series) in the test with HOXB9 [4]; 10.4 upbm affinity estimate (log intensity, higher = more binding, comparable within an allelic series) in the test with HOXA2 [13]. Also, in the test with HOXA2 [14], the binding signal was 7.32 upbm affinity estimate (log intensity, higher = more binding, comparable within an allelic series).
With CCCGTCTC, the binding signal is 8.46 upbm affinity estimate (log intensity, higher = more binding, comparable within an allelic series) with HOXB9 [1]; 8.32 upbm affinity estimate (log intensity, higher = more binding, comparable within an allelic series) with HOXB9 [2]; 8.4 upbm affinity estimate (log intensity, higher = more binding, comparable within an allelic series) in the test with HOXB9 [4].
Turning to CGGCGCCA, the binding signal in the test with HOXB9 [1] was 8.53 upbm affinity estimate (log intensity, higher = more binding, comparable within an allelic series); with HOXB9 [2], 8.36 upbm affinity estimate (log intensity, higher = more binding, comparable within an allelic series); with HOXB9 [4], 8.51 upbm affinity estimate (log intensity, higher = more binding, comparable within an allelic series).
For CCACGCCG, the binding signal was 8.48 upbm affinity estimate (log intensity, higher = more binding, comparable within an allelic series) in the test with HOXB9 [1]; 8.38 upbm affinity estimate (log intensity, higher = more binding, comparable within an allelic series) with HOXB9 [2]; 8.41 upbm affinity estimate (log intensity, higher = more binding, comparable within an allelic series) with HOXB9 [4].
CCGCAGCC: the binding signal in the test with HOXB9 [1] is 8.52 upbm affinity estimate (log intensity, higher = more binding, comparable within an allelic series); with HOXB9 [2] it was 8.38 upbm affinity estimate (log intensity, higher = more binding, comparable within an allelic series); in the test with MSX2 [8], 9.47 upbm affinity estimate (log intensity, higher = more binding, comparable within an allelic series); with HOXD13 [7] it was 9.38 upbm affinity estimate (log intensity, higher = more binding, comparable within an allelic series); with HOXD13 [15], 9.33 upbm affinity estimate (log intensity, higher = more binding, comparable within an allelic series); with MSX2 [9], 9.43 upbm affinity estimate (log intensity, higher = more binding, comparable within an allelic series). For the same sequence, the binding signal was 6.67 upbm affinity estimate (log intensity, higher = more binding, comparable within an allelic series) with PROP1 [16]; 6.75 upbm affinity estimate (log intensity, higher = more binding, comparable within an allelic series) with PROP1 [17]; 9.43 upbm affinity estimate (log intensity, higher = more binding, comparable within an allelic series) in the test with HOXD13 [18]; 8.47 upbm affinity estimate (log intensity, higher = more binding, comparable within an allelic series) in the test with HOXB9 [4]; 6.52 upbm affinity estimate (log intensity, higher = more binding, comparable within an allelic series) with PROP1 [19]; 9.45 upbm affinity estimate (log intensity, higher = more binding, comparable within an allelic series) in the test with MSX2 [10].
On to CTTGGGCC, for which the binding signal with HOXB9 [1] is 8.42 upbm affinity estimate (log intensity, higher = more binding, comparable within an allelic series); with HOXB9 [2], 8.37 upbm affinity estimate (log intensity, higher = more binding, comparable within an allelic series); in the test with VAX1 [3], 6.94 upbm affinity estimate (log intensity, higher = more binding, comparable within an allelic series); with HOXB9 [4], 8.33 upbm affinity estimate (log intensity, higher = more binding, comparable within an allelic series); with VAX1 [5], 7.04 upbm affinity estimate (log intensity, higher = more binding, comparable within an allelic series); in the test with VAX1 [6], 6.93 upbm affinity estimate (log intensity, higher = more binding, comparable within an allelic series).
As for ATAAATGA, the binding signal with HOXB9 [1] is 9.72 upbm affinity estimate (log intensity, higher = more binding, comparable within an allelic series); with HOXB9 [2], 11 upbm affinity estimate (log intensity, higher = more binding, comparable within an allelic series); with HOXB9 [4], 10.8 upbm affinity estimate (log intensity, higher = more binding, comparable within an allelic series).

The values above are taken from publication PMC11006913.
